# In PubChem BioAssay AID1159580 (chemical genetic matrix, 2015):
# Values joined by “and” are separate entries in the source; they are usually repeats but may differ in a detail not shown here. Identical values can stand only once. The whole screen tested about 5,500 compounds, of which about 2,000 (36%) were called active. Inconclusive results (about 18%) are left out. Cut-off read from the data, not from the text of the source: active = normalized growth mostly below about 0.91 (no sharp cut-off); inconclusive = no clear call, values can overlap the other calls; inactive = mostly above about 0.92. The list shows a part of the results.
# Test: chemical genetic growth profiling, strain panel (AID 1159580);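 note: tested at 20 µM; growth read once vehicle control cultures reached saturation at 30 °C; 1 = growth at the plate median or of vehicle wells; lower values mean less growth of the strain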
# Conditions: S. cerevisiae deletion strains, growth OD
smiles,measurement,setting,value
Nc1ncnc2nc[nH]c12,normalized growth,"locus YAL013W, strain DEP1, stronger effect = lower value",0.94 (inactive)
same,normalized growth,"locus YAL021C, strain ccr4, stronger effect = lower value",0.99 (inactive)
same,normalized growth,"locus YAL026C, strain drs2, stronger effect = lower value",0.99 (inactive)
same,normalized growth,"locus YAL030W, strain snc1, stronger effect = lower value",0.981 (inactive)
same,normalized growth,"locus YBL061C, strain skt5, stronger effect = lower value",0.98 (inactive)
same,normalized growth,"locus YBR009C, strain hhf1, stronger effect = lower value",0.992 (inactive)
same,normalized growth,"locus YBR021W, strain FUR4, stronger effect = lower value",0.201 (active)
same,normalized growth,"locus YBR023C, strain chs3, stronger effect = lower value",0.986 (inactive)
same,normalized growth,"locus YBR171W, strain sec66, stronger effect = lower value",0.976 (inactive)
same,normalized growth,"locus YBR229C, strain ROT2, stronger effect = lower value",1.02 (inactive)
same,normalized growth,"locus YBR231C, strain swc5, stronger effect = lower value",0.982 (inactive)
same,normalized growth,"locus YBR279W, strain paf1, stronger effect = lower value",0.993 (inactive)
same,normalized growth,"locus YCL011C, strain gbp2, stronger effect = lower value",0.978 (inactive)
same,normalized growth,"locus YCL016C, strain dcc1, stronger effect = lower value",0.973 (inactive)
same,normalized growth,"locus YCL029C, strain bik1, stronger effect = lower value",0.923 (inactive)
same,normalized growth,"locus YCL061C, strain MRC1, stronger effect = lower value",0.981 (inactive)
same,normalized growth,"locus YCL069W, strain vba3, stronger effect = lower value",0.99 (inactive)
same,normalized growth,"locus YCR088W, strain abp1, stronger effect = lower value",0.985 (inactive)
same,normalized growth,"locus YDL005C, strain med2, stronger effect = lower value",0.985 (inactive)
same,normalized growth,"locus YDL035C, strain GPR1, stronger effect = lower value",0.894 (inactive)
same,normalized growth,"locus YDL040C, strain nat1, stronger effect = lower value",0.983 (inactive)
same,normalized growth,"locus YDL074C, strain BRE1, stronger effect = lower value",0.645 (active)
same,normalized growth,"locus YDL101C, strain DUN1, stronger effect = lower value",0.968 (inactive)
same,normalized growth,"locus YDL185W, strain tfp1, stronger effect = lower value",1.01 (inactive)
same,normalized growth,"locus YDL192W, strain arf1, stronger effect = lower value",0.797 (active)
same,normalized growth,"locus YDR001C, strain nth1, stronger effect = lower value",0.983 (inactive)
same,normalized growth,"locus YDR069C, strain doa4, stronger effect = lower value",1.01 (inactive)
same,normalized growth,"locus YDR101C, strain arx1, stronger effect = lower value",0.866 (active)
same,normalized growth,"locus YDR137W, strain rgp1, stronger effect = lower value",0.985 (inactive)
same,normalized growth,"locus YDR150W, strain NUM1, stronger effect = lower value",1.02 (inactive)
same,normalized growth,"locus YDR159W, strain sac3, stronger effect = lower value",1 (inactive)
same,normalized growth,"locus YDR162C, strain NBP2, stronger effect = lower value",0.951 (inactive)
same,normalized growth,"locus YDR195W, strain ref2",0.998 (inactive)
same,normalized growth,"locus YDR297W, strain sur2, stronger effect = lower value",1.01 (inactive)
same,normalized growth,"locus YDR318W, strain mcm21, stronger effect = lower value",0.939 (inactive)
same,normalized growth,"locus YDR334W, strain swr1, stronger effect = lower value",0.982 (inactive)
same,normalized growth,"locus YDR335W, strain msn5, stronger effect = lower value",0.984 (inactive)
same,normalized growth,"locus YDR388W, stronger effect = lower value",0.98 (inactive)
same,normalized growth,"locus YDR392W, strain spt3, stronger effect = lower value",0.968 (inactive)
same,normalized growth,"locus YDR502C, strain sam2, stronger effect = lower value",0.908 (active)
same,normalized growth,"locus YEL003W, strain gim4, stronger effect = lower value",1.01 (inactive)
same,normalized growth,"locus YEL037C, strain rad23, stronger effect = lower value",0.984 (inactive)
same,normalized growth,"locus YEL061C, strain CIN8 (second series), stronger effect = lower value",0.986 (inactive)
same,normalized growth,"locus YEL061C, strain CIN8, stronger effect = lower value",0.996 (inactive)
same,normalized growth,"locus YER015W, strain faa2, stronger effect = lower value",0.994 (inactive)
same,normalized growth,"locus YER016W, strain bim1, stronger effect = lower value",0.994 (inactive)
same,normalized growth,"locus YER110C, stronger effect = lower value",1 (inactive)
same,normalized growth,"locus YER111C, strain swi4, stronger effect = lower value",0.983 (inactive)
same,normalized growth,"locus YER155C, strain BEM2 (second series), stronger effect = lower value",0.989 (inactive)
same,normalized growth,"locus YER155C, strain BEM2, stronger effect = lower value",0.792 (active)
same,normalized growth,"locus YER167W, strain BCK2, stronger effect = lower value",1.01 (inactive)
same,normalized growth,"locus YFR010W, strain ubp6, stronger effect = lower value",0.982 (inactive)
same,normalized growth,"locus YGL078C, strain dbp3, stronger effect = lower value",0.969 (inactive)
same,normalized growth,"locus YGL086W, strain mad1, stronger effect = lower value",0.838 (active)
same,normalized growth,"locus YGL167C, strain pmr1, stronger effect = lower value",0.979 (inactive)
same,normalized growth,"locus YGL173C, strain kem1, stronger effect = lower value",0.984 (inactive)
same,normalized growth,"locus YGL227W, strain vid30, stronger effect = lower value",0.987 (inactive)
same,normalized growth,"locus YGL240W, strain doc1, stronger effect = lower value",0.997 (inactive)
same,normalized growth,"locus YGL248W, strain PDE1, stronger effect = lower value",0.9 (inactive)
same,normalized growth,"locus YGL253W, strain hxk2, stronger effect = lower value",0.987 (inactive)
same,normalized growth,"locus YGR078C, strain PAC10, stronger effect = lower value",0.828 (active)
same,normalized growth,"locus YGR135W, strain pre9, stronger effect = lower value",0.922 (inactive)
same,normalized growth,"locus YGR252W, strain gcn5, stronger effect = lower value",0.705 (active)
same,normalized growth,"locus YHR013C, strain ard1, stronger effect = lower value",0.975 (inactive)
same,normalized growth,"locus YHR027C, strain rpn1, stronger effect = lower value",0.979 (inactive)
same,normalized growth,"locus YHR030C, strain SLT2, stronger effect = lower value",0.393 (active) and 1.02 (inactive)
same,normalized growth,"locus YHR079C, strain IRE1 (second series), stronger effect = lower value",0.974 (inactive)
same,normalized growth,"locus YHR079C, strain IRE1, stronger effect = lower value",1.02 (inactive)
same,normalized growth,"locus YHR094C, strain hxt1, stronger effect = lower value",0.999 (inactive)
same,normalized growth,"locus YHR129C, strain ARP1, stronger effect = lower value",0.898 (active)
same,normalized growth,"locus YHR142W, strain chs7, stronger effect = lower value",0.955 (inactive)
same,normalized growth,"locus YHR200W, strain rpn10, stronger effect = lower value",0.998 (inactive)
same,normalized growth,"locus YIL066C, strain RNR3, stronger effect = lower value",0.862 (active)
same,normalized growth,"locus YIL073C, strain SPO22, stronger effect = lower value",0.594 (active)
same,normalized growth,"locus YIL125W, strain kgd1, stronger effect = lower value",0.991 (inactive)
same,normalized growth,"locus YIR030C, strain dcg1, stronger effect = lower value",0.988 (inactive)
same,normalized growth,"locus YJL092W, strain hpr5, stronger effect = lower value",0.99 (inactive)
same,normalized growth,"locus YJL095W, strain BCK1 (second series), stronger effect = lower value",0.984 (inactive)
same,normalized growth,"locus YJL095W, strain BCK1, stronger effect = lower value",0.593 (active) and 1.02 (inactive)
same,normalized growth,"locus YJL115W, strain asf1, stronger effect = lower value",0.99 (inactive)
same,normalized growth,"locus YJL129C, strain trk1, stronger effect = lower value",0.99 (inactive)
same,normalized growth,"locus YJL134W, strain LCB3, stronger effect = lower value",1.02 (inactive)
same,normalized growth,"locus YJL154C, strain vps35, stronger effect = lower value",0.997 (inactive)
same,normalized growth,"locus YJL164C, strain tpk1, stronger effect = lower value",0.993 (inactive)
same,normalized growth,"locus YJL166W, strain qcr8, stronger effect = lower value",0.977 (inactive)
same,normalized growth,"locus YJL168C, strain set2, stronger effect = lower value",1 (inactive)
same,normalized growth,"locus YJL187C, strain SWE1 (second series), stronger effect = lower value",0.863 (active)
same,normalized growth,"locus YJL187C, strain SWE1, stronger effect = lower value",0.98 (inactive)
same,normalized growth,"locus YJR043C, strain POL32, stronger effect = lower value",0.907 (inactive)
